Screening results deposited in PubChem by several laboratories.
Sampled rows, rich in hits. Any-hit rate of the full collection: about 3.9%.
TWEAK Fn14 block – inhibitors of TWEAK-Fn14 signaling, primary screen, luciferase reporter cells, uHTS | TWEAK-stimulated Fn14 reporter cells, luciferase luminescence, 8 h | inhibition, % at 10 µM | 360,000 compounds, 2% hits; in the data active = inhibition above about 50%
TROY signal inh – inhibitors of TROY-driven NF-kB signaling, primary screen, Q293 LMP1-TROYcd cells, NF-kB luciferase, uHTS | Q293 LMP1-TROYcd NF-kB luciferase reporter, 4 h | inhibition, % at 10 µM | 360,000 compounds, 0.98% hits | AID 1347056, 2019;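 active = compounds whose plate-normalised and pattern-corrected inhibition of the luciferase reporter signal at the single screening dose is 50% or more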
aSyn 5UTR inh – MLPCN primary screen, SNCA 5' untranslated region; alpha-synuclein 5'UTR reporter, inhibitor activity; inhibition, % (tested at 7.5 µM); 300,000 compounds, 0.82% hits; in the data active = inhibition above about 60%;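 also: H4 neuroglioblastoma cells stably carrying SNCA 5'UTR luciferase fusion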
HIF-2a block – HIF-2a reporter inhibitors, primary screen, luminescence, 786-0 RCC cells; 786-0 RCC cells HIF-2a reporter, luciferase luminescence, overnight; inhibition, % at 18.8 µM; 360,000 compounds, 0.72% hits;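 active = inhibition of the luminescence signal of 40% or more relative to plate controls, in a single-dose primary screen at 18.75 µM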
HSP90 refold inh – HSP90 inhibitors, primary screen, cell lysate, luminescence | inhibition, % at 5.6 µM | 290,000 compounds, 0.91% hits | Rabbit reticulocyte lysate, luciferase refolding luminescence, 3 h;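 active = inhibition above the screen-wide mean plus 3 SD, computed separately per campaign, cut at about 16% in these data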;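 also: inhibitors lower the luminescence because luciferase stays unfolded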
C8 TRAIL sens – viability loss with TRAIL in NB7+C8 cells, primary screen, TRAIL sensitizer project, cell-based, ATPlite luminescence. 360,000 compounds, 1% hits. inhibition (viability loss, TRAIL sensitization), % at 10 µM;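 active = compounds causing at least 50% loss of cell viability in the single-dose screen, relative to plate controls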
HSP90 inh confirm – HSP90 inhibitors, confirmation, cell lysate, luminescence. 2,300 compounds, 64% hits. shares compounds with HSP90 refold inh. rabbit reticulocyte lysate, luciferase refolding luminescence, 3 h. AID 1846, 2009. inhibition, % at 5.9 µM; in the data active = inhibition above about 18%
FLuc counter – firefly luciferase inhibitors, HSP90 counter-screen, confirmation, artefact control for HSP90 inhibitor project, biochemical, luminescence, triplicate; shares compounds with HSP90 refold inh; purified native firefly luciferase; inhibition, % at 5.9 µM; 2,300 compounds, 48% hits;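 active = inhibition above the mean inhibition of all tested sample wells plus 3 SD, cut at about 10% in these data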
Target sequence (P08659 whole entry, looked up): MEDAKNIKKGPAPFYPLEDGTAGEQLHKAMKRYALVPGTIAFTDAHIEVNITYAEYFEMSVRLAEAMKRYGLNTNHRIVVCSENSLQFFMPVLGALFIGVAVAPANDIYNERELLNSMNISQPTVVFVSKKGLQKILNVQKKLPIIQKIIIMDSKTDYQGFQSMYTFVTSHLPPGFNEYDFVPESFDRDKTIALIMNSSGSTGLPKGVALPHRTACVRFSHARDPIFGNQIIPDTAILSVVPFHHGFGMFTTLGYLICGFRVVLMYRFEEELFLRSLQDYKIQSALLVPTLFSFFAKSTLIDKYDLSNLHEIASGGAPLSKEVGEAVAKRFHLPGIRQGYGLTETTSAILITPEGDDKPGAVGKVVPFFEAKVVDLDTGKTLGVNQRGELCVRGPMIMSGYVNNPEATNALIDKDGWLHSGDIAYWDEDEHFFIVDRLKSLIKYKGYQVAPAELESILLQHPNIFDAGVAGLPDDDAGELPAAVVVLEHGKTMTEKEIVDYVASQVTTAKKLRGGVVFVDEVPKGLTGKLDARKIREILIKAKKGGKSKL
A number is an active result; – = inactive; ? = inconclusive; · = not tested or not shown.

SMILES	TWEAK Fn14 block	TROY signal inh	aSyn 5UTR inh	HIF-2a block	HSP90 refold inh	C8 TRAIL sens	HSP90 inh confirm	FLuc counter
O=C(CCc1ccccc1)NC(=S)Nc1cccc(C(=O)O)c1	–	–	–	–	33	–	41	23
COc1ccc(/C=C/C(=O)OCC(=O)Nc2cccc(S(=O)(=O)NC3=NCCCCC3)c2)cc1	–	–	·	–	·	–	·	·
c1csc(CNc2nc(Oc3ccncc3)c3sccc3n2)c1	–	–	·	–	·	–	·	·
COc1cc(Br)c(C(=O)c2nccc3cc(OC)c(OC)cc23)cc1OC	–	–	–	–	41.8	–	19.1	–
CCc1ccc(S(=O)(=O)/N=C2\C=C(Nc3ccc(C(=O)O)cc3)C(=O)c3ccccc32)cc1	96	–	–	–	93	–	96	–
COc1ccc(C(=O)Nn2c(SCC(=O)c3ccc(Cl)cc3)nc3ccccc3c2=O)cc1	91	79	–	–	77	–	53	46
COc1ccc(NC(=O)c2c(N)no[n+]2[O-])cc1	–	–	–	–	–	–	·	·
O=C1NC(C2CC3C=CC2C3)Nc2ccccc21 (stereo not drawn)	–	–	·	–	·	–	·	·
CCSc1ncc(Cl)c(C(=O)Nc2ccc(S(=O)(=O)Nc3onc(C)c3C)cc2)n1	–	–	–	–	–	–	·	·
CCOC(=O)N1CCN(C(c2ccnc3ccccc23)c2nnnn2-c2ccc3c(c2)OCCO3)CC1 (stereo not drawn)	–	–	·	–	·	–	·	·
c1ccc(CNc2nc(NCCOc3ccccc3)c3sccc3n2)cc1	–	–	·	–	·	–	·	·
CC(C)c1ccc(C(=O)CN2C(=O)NC3(CCc4ccccc43)C2=O)cc1 (stereo not drawn)	–	–	·	–	·	–	·	·
COc1cccc(N2CCN(C(=O)c3ccc4nc(N5CCC(C)CC5)sc4c3)CC2)c1	·	·	–	·	74.2	·	75.7	54.1
CC(C)NC(=O)CN1C(=O)c2ccccc2S1(=O)=O	–	–	–	–	–	–	·	·
COCCNC(=O)c1ccc(N2CC3CC(C2)c2cccc(=O)n2C3)c(NC(=O)c2ccccc2Cl)c1 (stereo not drawn)	–	–	·	–	·	–	·	·
CC1(C)N=C(N)N=C(N)N1c1cccc(C(=O)O)c1	–	–	–	–	–	–	·	·
Cn1c2ccccc2c(=O)c2ccc(C#Cc3ccc(N)cc3)cc21	–	50.2	–	–	24.3	–	31.5	–
CCN(C1CCCCC1)S(=O)(=O)CCNC(=O)c1ccc(OC)cc1	–	–	·	–	·	–	·	·
CCC1CCC2(CC1)NC(CO)(CO)CO2 (stereo not drawn)	–	–	–	–	–	–	·	·
Cc1cc(NC2CCCC2)n2ncc(-c3ccccc3)c2n1	90	81	?	–	59	59	71	70
O=C(COC(=O)CSc1ccccc1)NC1CCS(=O)(=O)C1 (stereo not drawn)	–	–	·	–	·	–	·	·
CN(C)c1ccc(NC(=S)c2ccccn2)cc1	99	81	97	54	66	85	94	90
C[C@H](CO)N1C[C@H](C)[C@@H](CN(C)S(=O)(=O)c2ccccc2)Oc2ccc(NC(=O)CCC(F)(F)F)cc2C1=O	–	–	·	–	·	–	·	·
Cc1ccccc1CNC(=O)C1CCCN(c2nnc(C)c3c(C)n(-c4ccccc4)nc23)C1 (stereo not drawn)	–	–	–	–	–	–	·	·
CCn1c2ccccc2c2cc(NC(=O)c3cc(OC)c(OC)c(OC)c3)ccc21	–	–	–	–	–	–	·	·
SMILES	TWEAK Fn14 block	TROY signal inh	aSyn 5UTR inh	HIF-2a block	HSP90 refold inh	C8 TRAIL sens	HSP90 inh confirm	FLuc counter
Cc1cccc(NCc2cc(Cl)cc(Cl)c2O)n1	–	–	–	–	17.5	–	–	–
CC(=NNC(=O)COc1cccc(C)c1)c1cccnc1	–	–	·	–	·	–	·	·
O=C(O)c1ccc(-c2ccc(-c3ccccc3)cc2)s1	–	–	64	70	94	–	93	83
CCCCOC(=O)Nc1nnc(CC)s1	–	–	–	–	29	–	–	–
Cc1ccc(-c2cc(C(=O)N3CCCC3)no2)cc1	83.1	50.3	?	–	20.1	68.3	64.6	52.4
O=C(c1cc(-c2ccc3c(c2)OCO3)on1)N1CCCCC1	78.5	–	?	–	35.7	57.2	58.4	55.2
CCCCNC(=O)C(NC(=O)c1ccc(C)cc1)C(=O)c1ccccc1 (stereo not drawn)	·	·	·	–	·	–	·	·
O=C(CN1CCC(n2nnc3cc(F)ccc32)CC1)NC1CC1	–	–	–	–	–	–	·	·
Fc1ccc(F)c(C2=NNC(=Nc3ccccc3F)SC2)c1	–	–	–	–	–	–	·	·
CC1(C(=O)Nc2cccc3ncccc23)CCN1C(=O)Cc1ccc(-c2ccccc2)cc1 (stereo not drawn)	–	–	·	–	·	–	·	·
COCCNC(=O)c1ccc(N2CC3CC(C2)c2cccc(=O)n2C3)c(NC(=O)c2ccccc2Br)c1 (stereo not drawn)	–	–	·	–	·	–	·	·
O=C(N/N=C/c1ccc2c(c1)OCO2)c1ccccn1	76	–	–	–	28	73	57	36
CC1(C(=O)NS(=O)(=O)c2cccc(F)c2)CCN1C(=O)CCC1CCCC1 (stereo not drawn)	–	–	·	–	·	–	·	·
COc1ccccc1S(=O)(=O)c1ccccc1[N+](=O)[O-]	–	–	–	–	–	–	·	·
Cc1ccc(-c2cnc3ccccc3n2)cc1C	72.8	–	–	–	28.9	–	63.5	58.1
c1ccc(-c2nc3cc4ccccc4cc3[nH]2)nc1	–	–	–	–	26	86	72	66
COC(=O)C[C@@H]1OC[C@H](C(C)C)N1S(=O)(=O)c1ccc(C)cc1	·	·	·	–	·	–	·	·
CC(C)NC(=O)C1Cc2c(-c3ccc(Cl)cc3)ccnc2O1 (stereo not drawn)	–	–	·	–	·	–	·	·
N/C(=N\OC(=O)c1ccc(=O)n(Cc2ccccc2)c1)c1ccccn1	–	–	–	–	–	–	·	·
COc1ccccc1C#Cc1ccc2c(=O)c3ccccc3n(C)c2c1	–	–	–	–	24.2	–	–	–
COc1ccc(C(=O)Nn2c(SCC(=O)NCc3ccco3)nc3ccccc3c2=O)cc1	88	80	81	–	56	–	65	65
COc1cccc(C(=O)O/N=C(\N)c2ccccn2)c1	101	79	–	–	67	79	85	91
Cc1ccccc1NC(=O)CCN1C(=O)CSC1=O	–	–	–	–	–	–	·	·
O=C(CCc1ccccc1)NC(=S)Nc1cccc(Br)c1	–	–	–	–	–	–	·	·
CCOC(=O)[C@@H](NC(=O)/C=C/[C@H]1O[C@@H](n2cc(C)c(=O)[nH]c2=O)C[C@@H]1O)C(C)C	–	–	·	–	·	–	·	·
